Screening data as filed in PubChem BioAssay.
RXFP1 antag: qHTS Assay for Antagonists of the Relaxin Receptor RXFP1; 350,000 tested, 0.59% active; AID 1259400, 2018; Relaxin receptor 1 (Homo sapiens), Q9HBX9; activity change, negative = inhibition, % at 57.5 µM; HEK293-RXFP1, relaxin-stimulated cAMP HTRF, 30 min; hits give low values;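 active = activity change of -60% or lower, but not beyond a set lower limit; inconclusive = change between -60% and -40%, or beyond the set limit; inactive = change above -40%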; note: % is set by controls: 0 for no effect and ±100 for the full control effect
Target sequence (Q9HBX9 whole entry, looked up): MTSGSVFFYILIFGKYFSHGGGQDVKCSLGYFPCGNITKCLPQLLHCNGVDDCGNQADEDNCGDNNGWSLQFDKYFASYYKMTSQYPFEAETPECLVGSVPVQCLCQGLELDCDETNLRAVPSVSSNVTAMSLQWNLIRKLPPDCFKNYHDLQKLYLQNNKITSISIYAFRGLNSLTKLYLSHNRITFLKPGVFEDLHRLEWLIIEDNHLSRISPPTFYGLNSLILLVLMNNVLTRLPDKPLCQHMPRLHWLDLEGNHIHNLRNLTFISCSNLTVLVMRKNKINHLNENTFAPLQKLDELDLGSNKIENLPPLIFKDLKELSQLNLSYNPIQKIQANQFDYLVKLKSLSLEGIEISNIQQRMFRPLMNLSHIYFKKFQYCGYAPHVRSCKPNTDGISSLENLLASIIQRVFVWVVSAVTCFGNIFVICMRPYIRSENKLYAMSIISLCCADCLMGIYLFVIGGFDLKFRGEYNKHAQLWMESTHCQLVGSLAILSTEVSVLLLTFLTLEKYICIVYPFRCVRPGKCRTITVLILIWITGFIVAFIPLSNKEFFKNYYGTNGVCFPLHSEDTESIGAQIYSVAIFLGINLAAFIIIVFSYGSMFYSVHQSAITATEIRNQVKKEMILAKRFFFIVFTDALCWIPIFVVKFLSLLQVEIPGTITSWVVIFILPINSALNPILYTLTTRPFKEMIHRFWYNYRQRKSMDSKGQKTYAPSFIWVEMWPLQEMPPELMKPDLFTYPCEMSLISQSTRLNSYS
Giardia killer: Small Molecules that selectively kill Giardia lamblia: qHTS | Giardia lamblia trophozoite viability | activity change, % at 7.66 µM, hits read low | 340,000 tested, 0.15% active | AID 540267, 2011; in the data active = activity change below about -80%; inconclusive = between about -30% and that limit;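 note: parasites exposed to compound for two days anaerobically before the ATP read; % is set by controls: 0 for no effect and ±100 for the full control effect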
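Media and compound were dispensed first, then trophozoites at 100 cells/well; plates sat 48 hrs at 37 deg C without oxygen before ATP luminescence reagent was added and read after 15-30 min at room temperature.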
RXFP1 ag: qHTS Assay for Agonists of the Relaxin Receptor RXFP1; Potency, µM (titrated, usually from 57.5 µM), for the others: at the top dose activation, usual class: activators; HEK293T-RXFP1 cAMP TR-FRET, 30 min; response scale: percent of porcine relaxin response, buffer zero; 370,000 tested, 0.3% active; AID 2676, 2010; active = well fitted activation curve with a large enough effect; inconclusive = small, poorly fitted or top-dose-only effect; note: potency is the fitted concentration of half-maximal effect; % is set by controls: 0 for no effect and ±100 for the full control effect; nearly all actives have a fitted effect of over 60% in size
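Agonist response is measured as cAMP accumulation in an RXFP1-transfected HEK293T line under PDE4 inhibition. Values are scaled between buffer-only and 29 nM porcine relaxin, and EC50s come from standard Hill equation fits.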
FBPA coupling cs: qHTS Assay for Inhibitors of Fructose-1,6-bisphosphate Aldolase from Giardia Lamblia: Coupling assay counterscreen; coupling enzyme system counterscreen, AmpLite Red fluorescence; activity change, negative = inhibition, % at 58.2 µM, hits read low; AID 2472, 2010; 290,000 tested, 0.67% active; in the data active = activity change below about -30%; note: % is set by controls: 0 for no effect and ±100 for the full control effect
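Compounds tested against the coupling enzymes alone at 57.5 uM final; readout was AmpLite Red fluorescence (525/598 nm) after 20 min at RT.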
gsp antagonist: qHTS for Antagonists of gsp, the Etiologic Mutation Responsible for Fibrous Dysplasia/McCune-Albright Syndrome: qHTS; AID 624288, 2012; Potency, µM (highest dose often 76.9 µM), inactives show at the highest dose activity change, negative = inhibition, usual class: inhibitors; gsp-mutant cells, cAMP HTRF, 30 min; 340,000 tested, 0.4% active; calls by dose curve; cell line not stated here;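 note: intracellular cAMP measured with PDE inhibitor Ro 20-1724 present during compound exposure; potency is the fitted concentration of half-maximal effect; % is set by controls: 0 for no effect and ±100 for the full control effect; nearly all actives have a fitted effect of over 65% in size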
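Cells, 2000/well, grown 16–24 h in DMEM 10% FBS with 0.5 mg/ml G418, then compounds plus […] (300 uM addition stock), 30 min at 37C. cAMP read by HTRF (cAMP-d2 and anti-cAMP antibody-K in lysis buffer) after 30 min RT.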
gsp ag: qHTS for Agonist of gsp, the Etiologic Mutation Responsible for Fibrous Dysplasia/McCune-Albright Syndrome: qHTS | AID 624287, 2012 | gsp mutant cells, cAMP HTRF, 30 min | Potency, µM (top dose mostly 76.9 µM), for inactives: top-dose activation (cAMP increase), hits mostly activators | 340,000 tested, 0.13% active; active = well fitted activation curve with a large enough effect; inconclusive = small, poorly fitted or top-dose-only effect, or another doubt; inactive = no such curve, though single readings can be large or run the other way; cell line not stated here;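 note: phosphodiesterase inhibitor Ro 20-1724 added with compounds to block cAMP breakdown; potency is the fitted concentration of half-maximal effect; nearly all actives have a fitted effect of over 60% in size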
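Cells in DMEM/10% FBS with G418 were pretreated with compounds in DMSO plus […] (300 uM stock) for 30 min at 37C. cAMP was measured by HTRF (cAMP-d2 plus anti-cAMP antibody-K) after 30 min at room temperature.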
* marks the source's active call; other numbers are inactive results; u = inconclusive; x = no result given; ! = a repeat was not active; [ ] = remark or other dose. Shown are actives, neighbours in structure and some others; about 1.6% of the full set was active somewhere.

SMILES	RXFP1 antag	Giardia killer	RXFP1 ag	FBPA coupling cs	gsp antagonist	gsp ag
CC(C)C(C(=O)Nc1nccs1)c1ccc(Cl)cc1 (stereo not given)	-83*	7	3%	2	12%	-4%[15.4 µM]
CCCCNc1c(-c2ccc(OC)c(SC(C)CC)c2)nc2ccc(Cl)cn12 (stereo not given)	x	2	x	x	-21%	5%
OCCN1CCN(CCCN2c3ccccc3Sc3ccc(Cl)cc32)CC1	u	7	-2%	-4	10%	x
O=S(=O)(c1ccc(Oc2ccc3c(c2)OCO3)c(S(=O)(=O)N2CCOCC2)c1)N1CCOCC1	x	-21	x	x	x	x
COc1ccc(NC(=O)COC(=O)CCc2ccc(S(=O)(=O)N3CCOCC3)cc2)c(OC)c1	-3	-23	x	x	-25%	-5%
Cc1ccc(C)c(S(=O)(=O)/N=C2\C=C(NS(=O)(=O)c3ccccc3)C(=O)c3ccccc32)c1	7	-12	-1%	-50*	u	-51%
CCOC(=O)N1CCN(C2=Nc3cccc4cccc2c34)CC1	-12	10	0%	-57*	-19%	-24%
COc1ccc(C2=NCCn3c2c2ccc(C(F)(F)F)cc2[n+]3[O-])cc1	x	-99*	0%	x	7%	29%
CCC(=O)N1CCN(c2ccnc3cc(Cl)ccc23)CC1	-5	12	1%	0	-4%	-31%[15.4 µM]
COc1ccc(C(O)(CCC(C)C)C(CN2CCOCC2)c2ccccc2)cc1 (stereo not given)	u	24	5%	-2	-25%	-35%
CCOc1ccc(CCNC(=O)CSCC(=O)Nc2ccc(OC)cc2)cc1OCC	-11	3	0%	x	-11%	15%
COc1ccc(/C=N/NC(=O)c2cccnc2)cc1COc1ccc([N+](=O)[O-])cc1	-85*	-8	1%	-1	-11%	13%[15.4 µM]
CCC(C)NCCCOc1cc(Cl)ccc1Cl (stereo not given)	-5	5	0%	0	2%	20%
CCN1C=CC(=C2C(=O)c3ccccc3C2=O)C=C1	-6	-94*	-2%	-8	-8%	-20%
C=CC1=C2C=C(C3CC3)N(C3CC3)C=C2C(=O)C(C)(OC(=O)c2ccco2)C1=O (stereo not given)	x	2	x	-11	-1%	u
COc1cc(OC)cc(C2=Nn3c(nnc3-c3ccccc3OC)SC2)c1	x	x	x	0	x	x
CC12CN3CC(C)(CN(C1)C3c1ccc3ccccc3c1O)C2=O (stereo not given)	9	-6	2%	-48*	-8%	-43%
COc1ccc(CCN2C(=O)CSC2=Nc2ccc(C(C)C)cc2)cc1OC	-33	27	3%	-4	28µM*	-8%[15.4 µM]
O=C(CSc1ccc(-c2ccco2)nn1)N1CCCCC1	-23	4	5%	-47*	0%	-12%[15.4 µM]
COc1ccc(CCNC(=O)c2ccc(CS(=O)(=O)c3ccc(Cl)cc3)o2)cc1OC	6	-3	-2%	0	40µM*	-21%
CCOC(=O)C1CCCN(C(=O)CN2C(=O)/C(=C/c3ccc(OC)cc3)Oc3ccccc32)C1 (stereo not given)	-11	2	2%	3	u	-17%[15.4 µM]
COc1ccc2[nH]c3c(=O)n(Cc4ccc(C(=O)NCC5CCCO5)cc4)c(=S)[nH]c3c2c1 (stereo not given)	-89*	3	8%	-1	-6%	2%
CC1=Nc2ccc(C)cc2/C1=C/c1c(N)n2c(S(=O)(=O)C(C)C)nsc2nc1=O	-16	6	0%	6	40µM*	-19%
O=C(CN1C(=O)COc2ccc(S(=O)(=O)N3CCCC3)cc21)NCc1ccccn1	4	-19	0%	0	2%	-8%[15.4 µM]
C=CCNC(=O)/C(C#N)=C/c1cc(Br)ccc1OC	-68*	6	2%	3	-4%	3%
SMILES	RXFP1 antag	Giardia killer	RXFP1 ag	FBPA coupling cs	gsp antagonist	gsp ag
COc1cc(NC(C)=O)c2ncccc2c1NC(C)=O	5	-7	-3%	-16	14%	0%
CCN(CC)c1c([N+](=O)[O-])c(=O)n(C)c2ccccc12	-35	7	-1%	-10	-8%	-9%[15.4 µM]
CO[C@H]1COC(=O)[C@H](C)NC(=O)C/C=C\[C@@H](C)[C@@H](NS(=O)(=O)c2ccc(C)cc2)COC(=O)C/C=C\[C@@H]1C	x	x	x	1	x	x
[N-]=C=C1C(=O)NC(=O)C([n+]2ccc(-c3ccncc3)cc2)C1c1ccccc1C(F)(F)F (stereo not given)	-3	-1	-5%	-65*	1%	-3%[15.4 µM]
Cc1cccc(-c2c3c(=O)n(C)c(=O)n(C)c3cn2-c2ccccc2O)c1	-2	0	4%	-39*	14%	21%
Cc1cc(N2CCOCC2)nc2ccc(NC(=O)CCC(=O)N3CCC(C)CC3)cc12	-4	19	0%	-33*	-21%	-35%
O=C(COC(=O)/C=C/c1ccc(Cl)cc1)NC(=O)NCc1ccccc1	-61*	48	1%	x	7%	-4%[15.4 µM]
COC(=O)CCC(=O)OC1(C)C(=O)C=C2C=C(C3CC3)N(c3ccc(CO)cc3)C=C2C1=O (stereo not given)	x	x	x	-25	x	x
O=C(CCN1C(=O)/C(=C/c2ccccc2Cl)SC1=S)NNC(=O)c1cccnc1	-12	6	0%	7	-17%	3%[15.4 µM]
COc1ccc(/C=C2\Sc3ccc(C(=O)N4CCCC4)cc3N(C)C2=O)cc1OC	9	49	3%	x	0%	u
COc1ccc(S(=O)(=O)N2c3ccc(Cl)cc3[C@@](O)(c3ccccc3Cl)[C@H]2C(=O)N2CCC[C@@H]2C(N)=O)cc1OC	-16	x	x	x	x	x
NS(=O)(=O)c1cccc2c1c([N+](=O)[O-])cc1[nH]c(=O)c(=O)[nH]c12	x	x	x	-35*!	x	x
CCN(CC)S(=O)(=O)c1ccc(O)c(NC(=O)c2cc(-c3cc(OC)c(OC)c(OC)c3)nc3ccccc23)c1	u	5	9%	1	35µM*	u
CCCCOc1ccc(-c2c(C(=O)Nc3ccccc3)c(C)[nH]c(=S)c2C#N)cc1	28	-21	22µM*	-1	15%	2.5µM*
O=Cc1ccc(O)c(O)c1O	-5	x	x	x	x	x
CCc1ccc(S(=O)(=O)/N=C2\C=C(NS(=O)(=O)c3ccccc3)C(=O)c3ccccc32)cc1	7	-22	-1%	-34*	-13%	2%
O=P(O)(O)OC[C@@H](O)CO	3	x	x	x	x	x
CCOc1ccccc1C1C(C#N)=C(N)SC(N)=C1C#N	4	1	11%	-31*	6%	u
Nc1nonc1-n1nnc(C(=O)N/N=C/c2cc(Br)cs2)c1-c1ccccc1	-34	11	8%	3	-30%	u
O=C1S/C(=C\C=C\c2ccco2)C(=O)N1c1ccc(O)cc1	-63*	2	0%	-23	u	18%
COC(=O)c1c(-c2ccco2)csc1NC(=O)C1CC=CCC1C(=O)O (stereo not given)	24	1	28%	-15	-4%	32µM*
Cn1c(=O)c2[nH]c(CN(Cc3ccccc3)Cc3ccccc3)nc2n(C)c1=O	3	-21	0%	-1	4%	-13%
